# ChEMBL document CHEMBL3988442, “University of Dundee, Small-Polar-MMV Screening Library” (2021)
# For some assays here: Potency and affinity values are given separately.
# Legend:
# [1] = biological target: Protein translocase subunit SecA (Escherichia coli (strain K12)) (UniProt P10408); experiment: Assay to Identify E. coli SecA ATPase Inhibitors; assay type: functional; set-up: scale not given: direction of the effect not stated beside the values; details: 30 µM
# [2] = biological target: T1, Ubiquitin-activating enzyme e1, putative (Leishmania donovani (strain BPK282A1)) (UniProt E9BSI1); experiment: Leishmania donovani Ubiquitin Activating Enzyme (LdE1); assay type: functional; set-up: scale not given: direction of the effect not stated beside the values; details: 30 µM
# T1 sequence (whole entry): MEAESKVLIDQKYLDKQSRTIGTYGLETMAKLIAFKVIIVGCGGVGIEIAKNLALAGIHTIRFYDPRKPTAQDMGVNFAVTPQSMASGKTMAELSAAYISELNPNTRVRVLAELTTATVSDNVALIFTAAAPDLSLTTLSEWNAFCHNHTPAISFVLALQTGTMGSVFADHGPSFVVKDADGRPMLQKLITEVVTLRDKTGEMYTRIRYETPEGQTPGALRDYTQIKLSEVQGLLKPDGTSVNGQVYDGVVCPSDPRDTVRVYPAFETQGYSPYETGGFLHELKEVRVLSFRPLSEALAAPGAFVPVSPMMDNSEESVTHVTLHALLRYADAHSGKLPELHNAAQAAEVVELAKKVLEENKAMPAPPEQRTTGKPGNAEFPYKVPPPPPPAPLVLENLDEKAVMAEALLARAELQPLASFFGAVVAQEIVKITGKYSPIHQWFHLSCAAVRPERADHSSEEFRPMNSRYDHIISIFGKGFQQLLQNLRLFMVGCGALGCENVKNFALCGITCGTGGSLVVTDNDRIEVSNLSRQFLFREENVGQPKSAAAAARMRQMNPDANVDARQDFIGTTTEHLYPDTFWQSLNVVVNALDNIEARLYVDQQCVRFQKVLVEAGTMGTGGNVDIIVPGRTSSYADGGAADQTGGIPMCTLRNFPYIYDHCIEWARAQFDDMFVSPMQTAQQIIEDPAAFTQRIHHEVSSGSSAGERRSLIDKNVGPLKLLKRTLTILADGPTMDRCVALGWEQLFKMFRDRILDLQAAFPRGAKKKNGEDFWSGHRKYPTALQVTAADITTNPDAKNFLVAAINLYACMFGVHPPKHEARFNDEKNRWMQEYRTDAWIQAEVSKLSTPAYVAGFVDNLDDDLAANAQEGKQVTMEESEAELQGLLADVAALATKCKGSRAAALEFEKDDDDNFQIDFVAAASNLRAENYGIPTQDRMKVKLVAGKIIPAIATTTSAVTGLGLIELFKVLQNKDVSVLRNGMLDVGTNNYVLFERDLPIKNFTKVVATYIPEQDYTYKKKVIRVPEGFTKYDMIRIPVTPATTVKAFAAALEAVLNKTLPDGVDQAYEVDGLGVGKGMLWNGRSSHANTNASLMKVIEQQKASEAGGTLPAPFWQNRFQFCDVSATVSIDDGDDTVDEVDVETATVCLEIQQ
# [3] = biological target: AMP-activated protein kinase, AMPK (Homo sapiens) (UniProt P54646+O43741+P54619+Q9UGJ0+Q9Y478+Q13131+Q9UGI9); experiment: AMP-dependent Kinase enzyme assay. An in vitro enzyme assay that detects ADP turnover that is directly proportional to AMPK activity. This uses naive AMPK that is activated during the assay with MK-8722; assay type: functional; set-up: scale not given: direction of the effect not stated beside the values; details: 30 µM
# [4] = biological target: Sialic acid-binding Ig-like lectin 9 (Homo sapiens) (UniProt Q9Y336); experiment: Hs-Siglec9 ALPHAscreen SOP 20170721; set-up: scale not given: direction of the effect not stated beside the values; details: 10 µM
# Sialic acid-binding Ig-like lectin 9 (Homo sapiens), sequence (Q9Y336 whole entry): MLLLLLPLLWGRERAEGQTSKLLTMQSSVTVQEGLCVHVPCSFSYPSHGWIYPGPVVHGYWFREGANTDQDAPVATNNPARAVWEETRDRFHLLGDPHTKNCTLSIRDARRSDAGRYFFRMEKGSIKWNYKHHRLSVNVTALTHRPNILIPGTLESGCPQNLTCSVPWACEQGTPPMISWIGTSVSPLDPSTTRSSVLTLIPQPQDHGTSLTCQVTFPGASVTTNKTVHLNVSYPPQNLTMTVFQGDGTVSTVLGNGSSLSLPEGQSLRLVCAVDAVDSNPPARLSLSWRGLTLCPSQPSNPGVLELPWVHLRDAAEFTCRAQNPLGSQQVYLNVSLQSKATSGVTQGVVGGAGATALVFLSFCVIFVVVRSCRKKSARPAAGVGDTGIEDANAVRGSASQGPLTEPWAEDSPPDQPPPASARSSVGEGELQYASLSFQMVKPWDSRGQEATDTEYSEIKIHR
# Trypanosoma cruzi = experiment: Trypanosoma cruzi phosphomannomutase and mannose-1-phosphate guanylyltransferase assay; assay type: functional; set-up: scale not given: direction of the effect not stated beside the values; details: 10 µM
# [5] = biological target: T2, Arginase-2, mitochondrial (Homo sapiens) (UniProt P78540); experiment: in vitro enzyme assay to detect the production of urea directly proportional to the activity of Arginase II; assay type: functional; set-up: scale not given: in the data most compounds retested in dose-response had high values
# T2 sequence (whole entry): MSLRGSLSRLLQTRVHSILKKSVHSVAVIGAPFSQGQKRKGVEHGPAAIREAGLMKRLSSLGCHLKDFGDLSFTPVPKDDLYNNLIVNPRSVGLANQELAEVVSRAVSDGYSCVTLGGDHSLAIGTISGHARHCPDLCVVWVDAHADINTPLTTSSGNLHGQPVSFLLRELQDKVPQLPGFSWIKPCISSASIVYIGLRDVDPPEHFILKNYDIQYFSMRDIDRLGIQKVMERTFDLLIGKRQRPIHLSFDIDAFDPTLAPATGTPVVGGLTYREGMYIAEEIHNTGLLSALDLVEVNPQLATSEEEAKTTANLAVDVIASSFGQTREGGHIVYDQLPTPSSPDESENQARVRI
# [6] = biological target: T3, Proteasome subunit beta (Trypanosoma cruzi) (UniProt O96673); experiment: Trypanosoma cruzi proteasome chymotrypsin-like activity (TcProtChymo) assay.; assay type: functional; set-up: scale not given: in the data most compounds retested in dose-response had high values; details: 9.37 µM
# T3 sequence (whole entry): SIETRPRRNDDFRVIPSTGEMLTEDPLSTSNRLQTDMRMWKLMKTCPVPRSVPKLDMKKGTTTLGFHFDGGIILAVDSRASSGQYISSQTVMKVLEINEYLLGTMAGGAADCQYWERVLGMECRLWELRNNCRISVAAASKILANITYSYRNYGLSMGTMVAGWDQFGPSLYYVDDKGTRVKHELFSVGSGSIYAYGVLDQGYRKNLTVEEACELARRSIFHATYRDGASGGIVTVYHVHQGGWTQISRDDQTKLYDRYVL
# Homo sapiens = species on record: Homo sapiens; experiment: To identify inhibition of the IFN signalling (Jak-Stat) pathway via expression of an eGFP reporter gene under the control of an IFN-stimulated response element (ISRE) containing MxA promoter.; assay type: functional; set-up: scale not given: direction of the effect not stated beside the values; details: 30 µM
# [7] = biological target: T4, Tyrosyl-tRNA synthetase, putative (Trypanosoma cruzi (strain CL Brener)) (UniProt Q4DSP6); experiment: Trypanosoma cruzi tyrosyl tRNA synthetase (TcYRS) _High Tyrosine SOP; assay type: functional; set-up: scale not given: in the data most compounds retested in dose-response had high values; details: 30 µM
# T4 sequence (whole entry): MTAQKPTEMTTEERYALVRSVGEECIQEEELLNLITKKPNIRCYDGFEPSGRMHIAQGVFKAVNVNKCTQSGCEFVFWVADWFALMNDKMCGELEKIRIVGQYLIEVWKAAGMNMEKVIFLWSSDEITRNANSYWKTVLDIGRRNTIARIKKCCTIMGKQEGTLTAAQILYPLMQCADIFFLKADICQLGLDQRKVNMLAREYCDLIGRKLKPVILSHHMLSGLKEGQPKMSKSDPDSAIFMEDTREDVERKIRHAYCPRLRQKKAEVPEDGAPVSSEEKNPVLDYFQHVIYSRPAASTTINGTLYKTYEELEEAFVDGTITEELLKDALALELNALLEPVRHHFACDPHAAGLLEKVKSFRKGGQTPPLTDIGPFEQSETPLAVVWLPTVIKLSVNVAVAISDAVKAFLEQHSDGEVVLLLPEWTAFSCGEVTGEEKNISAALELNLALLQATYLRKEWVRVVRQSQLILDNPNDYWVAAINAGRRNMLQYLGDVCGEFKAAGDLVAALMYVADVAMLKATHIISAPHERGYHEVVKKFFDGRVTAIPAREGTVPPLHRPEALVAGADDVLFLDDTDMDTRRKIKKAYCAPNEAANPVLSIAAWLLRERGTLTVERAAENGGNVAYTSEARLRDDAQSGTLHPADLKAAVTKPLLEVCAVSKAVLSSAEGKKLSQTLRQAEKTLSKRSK
# [8] = biological target: T4, Tyrosyl-tRNA synthetase, putative (Trypanosoma cruzi (strain CL Brener)); experiment: Trypanosoma cruzi tyrosyl tRNA synthetase (TcYRS) SOP; assay type: functional; set-up: scale not given: direction of the effect not stated beside the values; details: 30 µM
# [9] = biological target: Chromo domain-containing protein 1 (Saccharomyces cerevisiae (strain ATCC 204508 / S288c) (Baker's yeast)) (UniProt P32657); experiment: ScCHD-1 Enzyme Inhibition Assay; assay type: functional; set-up: scale not given: in the data most compounds retested in dose-response had high values; details: 30 µM
# Chromo domain-containing protein 1 (Saccharomyces cerevisiae (strain ATCC 204508 / S288c) (Baker's yeast)), sequence (P32657 whole entry, the tested form may be a part): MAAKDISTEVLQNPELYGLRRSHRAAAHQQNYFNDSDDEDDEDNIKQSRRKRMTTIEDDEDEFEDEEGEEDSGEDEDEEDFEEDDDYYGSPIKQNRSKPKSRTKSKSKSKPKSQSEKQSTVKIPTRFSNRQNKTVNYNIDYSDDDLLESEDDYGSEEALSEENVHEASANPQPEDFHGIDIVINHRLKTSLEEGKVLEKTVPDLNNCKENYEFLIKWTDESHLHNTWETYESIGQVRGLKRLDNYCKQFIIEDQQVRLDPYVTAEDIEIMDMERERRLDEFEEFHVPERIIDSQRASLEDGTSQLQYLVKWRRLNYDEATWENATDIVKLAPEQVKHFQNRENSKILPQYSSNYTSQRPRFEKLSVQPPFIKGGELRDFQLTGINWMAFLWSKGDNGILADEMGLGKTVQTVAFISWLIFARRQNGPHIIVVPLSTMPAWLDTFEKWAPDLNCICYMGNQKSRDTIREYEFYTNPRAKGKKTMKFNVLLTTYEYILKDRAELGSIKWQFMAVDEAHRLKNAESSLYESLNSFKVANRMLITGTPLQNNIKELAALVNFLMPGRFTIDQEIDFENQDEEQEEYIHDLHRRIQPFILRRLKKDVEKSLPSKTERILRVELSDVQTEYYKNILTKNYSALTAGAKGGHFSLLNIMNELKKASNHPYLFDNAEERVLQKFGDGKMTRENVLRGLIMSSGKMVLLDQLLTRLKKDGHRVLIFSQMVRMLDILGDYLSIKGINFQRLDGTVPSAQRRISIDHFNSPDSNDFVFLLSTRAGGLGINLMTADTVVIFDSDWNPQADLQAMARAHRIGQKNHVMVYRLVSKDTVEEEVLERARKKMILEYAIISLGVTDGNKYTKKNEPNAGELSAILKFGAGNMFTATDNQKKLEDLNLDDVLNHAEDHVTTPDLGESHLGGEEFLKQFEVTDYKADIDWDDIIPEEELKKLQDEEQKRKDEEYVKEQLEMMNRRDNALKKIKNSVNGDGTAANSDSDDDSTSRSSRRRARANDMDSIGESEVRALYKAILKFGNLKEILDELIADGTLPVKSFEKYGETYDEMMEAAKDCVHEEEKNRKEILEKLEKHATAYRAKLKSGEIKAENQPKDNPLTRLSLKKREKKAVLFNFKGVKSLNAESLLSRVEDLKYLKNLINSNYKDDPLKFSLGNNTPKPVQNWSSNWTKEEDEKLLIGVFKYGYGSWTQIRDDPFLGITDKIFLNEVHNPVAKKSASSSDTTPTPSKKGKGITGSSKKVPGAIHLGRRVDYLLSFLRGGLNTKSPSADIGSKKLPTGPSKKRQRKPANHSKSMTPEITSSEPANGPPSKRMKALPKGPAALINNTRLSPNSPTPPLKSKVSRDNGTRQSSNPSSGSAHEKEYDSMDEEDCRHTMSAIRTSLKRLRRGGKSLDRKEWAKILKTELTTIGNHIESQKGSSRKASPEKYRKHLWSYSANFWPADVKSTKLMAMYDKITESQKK
# [10] = biological target: T5, Methionyl-tRNA synthetase, putative (Leishmania donovani (strain BPK282A1)) (UniProt E9BF75); experiment: Leishmania donovani Methionine tRNA synthetase (LdMetRS):v7. Dose response assay; assay type: functional; set-up: conc 80 nM, time 150 minutes
# T5 sequence (whole entry): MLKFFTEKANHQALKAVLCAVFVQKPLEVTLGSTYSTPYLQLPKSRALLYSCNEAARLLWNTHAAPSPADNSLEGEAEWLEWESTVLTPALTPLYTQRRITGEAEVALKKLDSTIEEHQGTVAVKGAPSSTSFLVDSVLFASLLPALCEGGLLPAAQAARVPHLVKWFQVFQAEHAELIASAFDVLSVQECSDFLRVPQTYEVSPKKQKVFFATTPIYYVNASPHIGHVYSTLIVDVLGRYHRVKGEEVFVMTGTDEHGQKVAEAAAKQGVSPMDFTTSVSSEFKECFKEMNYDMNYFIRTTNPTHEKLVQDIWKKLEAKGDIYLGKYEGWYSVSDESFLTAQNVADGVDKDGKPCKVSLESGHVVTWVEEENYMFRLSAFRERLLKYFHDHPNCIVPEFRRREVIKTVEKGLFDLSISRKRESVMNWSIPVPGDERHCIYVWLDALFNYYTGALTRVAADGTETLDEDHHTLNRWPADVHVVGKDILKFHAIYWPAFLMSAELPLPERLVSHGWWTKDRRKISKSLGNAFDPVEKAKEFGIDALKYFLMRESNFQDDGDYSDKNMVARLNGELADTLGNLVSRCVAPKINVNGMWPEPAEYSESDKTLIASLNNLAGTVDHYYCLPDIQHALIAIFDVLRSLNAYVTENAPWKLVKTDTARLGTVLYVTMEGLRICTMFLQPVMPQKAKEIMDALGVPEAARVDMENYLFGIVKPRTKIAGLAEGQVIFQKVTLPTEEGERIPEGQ
# Protein translocase subunit SecA (Escherichia coli (strain K12)), sequence (P10408 whole entry): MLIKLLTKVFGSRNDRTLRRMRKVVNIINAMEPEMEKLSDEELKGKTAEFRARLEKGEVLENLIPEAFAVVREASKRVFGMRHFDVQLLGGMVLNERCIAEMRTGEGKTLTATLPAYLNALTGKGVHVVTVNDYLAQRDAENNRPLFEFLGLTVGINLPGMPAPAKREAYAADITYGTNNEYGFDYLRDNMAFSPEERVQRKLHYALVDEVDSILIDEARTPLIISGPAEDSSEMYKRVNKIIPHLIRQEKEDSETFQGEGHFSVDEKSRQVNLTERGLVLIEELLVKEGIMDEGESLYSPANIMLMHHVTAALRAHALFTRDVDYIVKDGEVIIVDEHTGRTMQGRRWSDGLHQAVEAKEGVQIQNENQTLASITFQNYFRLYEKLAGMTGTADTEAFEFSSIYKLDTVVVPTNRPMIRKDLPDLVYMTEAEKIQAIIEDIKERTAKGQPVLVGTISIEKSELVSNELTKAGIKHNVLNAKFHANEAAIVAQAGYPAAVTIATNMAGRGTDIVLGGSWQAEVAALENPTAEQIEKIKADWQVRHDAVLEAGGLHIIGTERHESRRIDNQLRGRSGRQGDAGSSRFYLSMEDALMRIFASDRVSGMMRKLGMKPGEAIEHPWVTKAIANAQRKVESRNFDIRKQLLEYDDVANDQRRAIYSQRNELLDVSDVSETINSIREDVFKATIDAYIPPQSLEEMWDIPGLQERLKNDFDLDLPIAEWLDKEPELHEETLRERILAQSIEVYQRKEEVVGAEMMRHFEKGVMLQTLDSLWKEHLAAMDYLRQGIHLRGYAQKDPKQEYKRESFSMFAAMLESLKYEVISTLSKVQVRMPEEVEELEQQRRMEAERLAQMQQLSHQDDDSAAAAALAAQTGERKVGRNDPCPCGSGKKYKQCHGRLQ
Structure (SMILES),Percent Effect [1],Percent Effect [2],Percent Effect [3],Percent Effect [4],Percent Effect (Trypanosoma cruzi),Percent Effect ([5]; 30 µM),Percent Effect ([5]; 33.3 µM),Percent Effect [6],Percent Effect (Homo sapiens),Percent Effect [7],Percent Effect [8],Percent Effect [9],PXC50 ([10]; MAX_EFFECT 6.650831354),PXC50 ([10]; MAX_EFFECT 15.31690141),PXC50 ([10]; MAX_EFFECT 4.401408451),PXC50 ([10]; MAX_EFFECT 5.700712589)
CNC(=O)[C@H]1C[C@@H]2CN(C(=O)c3cscn3)C[C@@H]2N1S(C)(=O)=O,-2.22%,5.33%,0.103%,9.01%,-4.05%,4.87%,-27.1%,5.64%,-13%,4.17%,-52.5%,-3.61%,–,–,–,–
OC(CN(Cc1ccccc1)Cc1ccncc1)c1cccs1 (configuration not stated),3.55%,2.7%,-2.19%,5.24%,4.79%,5.95%,25.1%,10.2%,5.3%,1.07%,6.17%,-8.61%,–,–,–,–
Cn1cc(CC2CCN(C(=O)NCc3cn4ccsc4n3)C2)cn1 (configuration not stated),-6.21%,13.2%,-5.79%,-0.407%,5.36%,2.7%,-18.9%,12.2%,4.6%,6.38%,18.2%,-14.5%,–,–,–,–
Cn1cc(CN2CCC(F)(F)C3(CCN(c4cnccn4)C3)C2)cn1 (configuration not stated),-4.19%,2.7%,6.66%,-1.14%,0%,–,4.17%,-3.47%,5.63%,8.91%,8.54%,-4.16%,< 4,< 4,–,–
CC1CCCN(CC(=O)N2CCC(c3ncc4c(n3)CCNC4)CC2)C1 (configuration not stated),-3.77%,2.67%,14.5%,-3.5%,0.394%,–,-0.699%,5.02%,3.99%,-1.06%,-3.85%,2.27%,–,–,< 4,< 4
